Screening data from PubChem BioAssay.
The full list was thinned out, with hits kept by preference.
BL2 CD40 inh = CD40 pathway inhibition in BL2 cells; AID 1053188; hit rate 0.94% among 83,000; inhibition, % at 10 µM; BL2 NF-kB luciferase reporter, CD40L-induced, 4 h;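 active = mean inhibition of at least 50% with a set share of replicates also reaching that level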;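 note: 0% = neutral control wells and 100% = IKK inhibitor VII at 50 µM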
Numbers without * were called inactive; [ ] = remark or other dose.

SMILES	BL2 CD40 inh
CN1C(=O)c2cc(NC(=O)C3CCCCC3)ccc2OC[C@@H]2O[C@@H](CC(=O)NCC3CCCCC3)CC[C@H]21	2.4
C[C@@H]1CN([C@H](C)CO)C(=O)c2c(c3ccccc3n2C)-c2ccccc2CO[C@@H]1CN(C)S(C)(=O)=O	-7.8
C[C@H](CO)N1C[C@H](C)[C@H](CN(C)S(=O)(=O)c2ccc(Cl)cc2)OCCCC[C@H](C)Oc2ccc(NC(=O)CCCN(C)C)cc2C1=O	26.4
CC(C)CC#Cc1ccc([C@@H]2[C@@H](CO)N3C(=O)CN(C(=O)Nc4cc(F)ccc4F)C[C@@H]23)cc1	28.3[25 µM]
CN(C)CC1CCC/C(=C\c2ccc(OC(=O)/C=C/c3ccccc3)cc2)C1=O (stereo not given)	3.3
Cn1c(=O)c2[nH]c(SCCN3CCCCC3)nc2n(C)c1=S	6.9
Cc1ccc(S(=O)(=O)CCC(=O)N(CCCN2CCOCC2)c2nc3ccccc3s2)cc1	95.5*
CC(C)NC(=O)Nc1ccc2c(c1)C(=O)N(C)C[C@@H](C)[C@@H](CN(C)C)O2	11.2
O=C(C1CCC1)N1C[C@H]2[C@@H](c3ccccc31)[C@@H](CO)N2C(=O)c1ccccc1	5.5
Cc1ccc(-c2ccc3c(c2)O[C@@H](CN(C)Cc2cncnc2)[C@@H](C)CN([C@@H](C)CO)S3(=O)=O)cc1	4.4[25 µM]
c1ccc2[nH]c(-c3ccc4c(c3)OCO4)nc2c1	14.3
O=S(=O)(c1cccc2cccnc12)N1CCN(c2ccccn2)CC1	11.2
CC(=O)NCc1nnc2c3ccccc3c(-c3ccccc3)nn12	15.6
CN1C(=O)c2cc(NC(=O)Nc3ccc(Cl)cc3)ccc2OC[C@H]2O[C@@H](CC(=O)NCCN3CCCCC3)CC[C@@H]21	-2.7[25 µM]
O=C(c1cc(-c2ccc3c(c2)OCO3)on1)N1CCOCC1	48.3*
CC(C)(C)N1CC(c2nc3ccccc3n2Cc2ccccc2)CC1=O (stereo not given)	13.7
COc1cccc(NC(=O)/C=C/c2ccc(Cl)cc2)c1	16.3[25 µM]
CCCCCCCCNc1ncnc2ccccc12	10.0
Cn1cccc1C(=O)OCC(=O)Nc1ccc2c(c1)OCCO2	55.2*
COCC#Cc1ccc([C@H]2[C@H](CO)N3C(=O)CN(C(=O)C4CCCCC4)C[C@@H]23)cc1	1.2[25 µM]
CCN(CC)CCNc1ccnc2cc(Cl)ccc12	-7.0
O=S(c1ccccc1O)S(=O)c1ccccc1O (stereo not given)	81.5*
COc1ccc(CN2CC3(CN(S(=O)(=O)c4ccc(C)cc4)C3)c3c([nH]c4cc(OC)ccc34)[C@H]2CO)cc1	54.5*[25 µM]
COc1ccc(S(=O)(=O)N2CC[C@@H]3[C@H](CO)Nc4ccc(-c5ccccc5F)cc4[C@@H]32)cc1	-8.5[25 µM]
CCCNC(=O)N1CC2(CCN(CC3CCCC3)CC2)c2c(n(C)c3cc(OC)ccc23)[C@H]1CO	4.7
SMILES	BL2 CD40 inh
C[C@@H]1CN([C@@H](C)CO)S(=O)(=O)c2ccc(C#CC3CC3)cc2O[C@H]1CN(C)Cc1ccccc1	-7.6[25 µM]
O=C(C1CCCC1)N1CC(=O)N2[C@H](C1)[C@@H](c1ccc(C#CCc3ccccc3)cc1)[C@@H]2CO	51.1*
O=C(Nc1ccccc1F)N1C[C@@H]2[C@H](c3ccccc31)[C@@H](CO)N2C(=O)C1CC1	-9.6
CC(C)C#Cc1ccc([C@@H]2[C@@H](CO)N3C(=O)CN(S(=O)(=O)c4ccccc4)C[C@@H]23)cc1	5.9[25 µM]
OC(CNc1ccnc2cc(Cl)ccc12)CNC1CCCCC1 (stereo not given)	-7.6
CN1[C@@H]2c3ccc(/C=C/c4ccccc4)c(=O)n3C[C@@H]2[C@@H](CO)[C@@H]1C(=O)N1CCCCC1	-21.1[25 µM]
Cc1nc2nc(C)n(CCN3CCOCC3)c(=O)c2c(-c2cccc([N+](=O)[O-])c2)c1C(=O)CCCCCCCCCCN1CCC(c2ccccc2)(c2ccccc2)CC1	115.2*
CNC[C@@H]1Oc2ccc(NS(C)(=O)=O)cc2C(=O)N(C)C[C@@H]1C	4.9
